The panel holds about 83,000 compounds, 20% with a hit somewhere; the sample as a whole holds those more often.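 Negative percent growth values reflect cell death: -40 means 40% of the cells present at the start died, and -100 means all died.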 A number with no mark means an inactive call. The source made the active and inactive calls. The calls were made as follows: active = growth percent below 10; inactive = the rest.
Each compound was assayed on NCI-H23 lung (assay: NCI-60 one-dose screen, 48 h (100 = growth as untreated, 0 = no growth, -100 = all killed)). Conditions: 10 µM unless noted.

| SMILES | growth |
| --- | --- |
| CCNC(=O)Oc1ccc(/C(=C(/C)Cc2ccc(OC)cc2)c2ccc(OCCN3CCCCC3)cc2)cc1 | 87.7% |
| COC(=O)C(Cc1ccccc1)NC(=O)c1ccc(NC(=O)c2[nH]c(C)c(Cl)c2Cl)c(OC(C)C)c1 (stereo not given) | 70% |
| Cc1ccc(S(=O)(=O)Oc2ccc3sc4cccc(NCCN(C)C)c4c(=O)c3c2)cc1 | -93.5% (active) |
| O=C(Nc1ncccc1OCc1ccccc1)NC1CCCCCC1 | 89.8% |
| CCNc1nc(O)c(/C=C2\C=Nc3ncccc32)s1 | -7.87% (active) |
| Ic1ccccc1I | 98.9% |
| CC1=C2[C@@H](CC1)[C@]1(C)O[C@@](C3CCCCC3)(C[C@H]1OC(=O)CO)[C@H]2OC(=O)/C=C/c1ccccc1 | 93.6% |
| Cc1ccc(-c2csc(NC(=O)c3ccccc3CN3C(=O)c4ccccc4C3=O)n2)cc1 | 93.3% |
| Oc1c(CN2CCCC2)cc(CSCc2ccccc2)c2cccnc12 | 11.8% |
| Cc1ccc(-c2nc(SCc3nc4cc(Cl)c(Cl)cc4[nH]3)[nH]c(=O)c2C#N)cc1 | 99.2% |
| CC/C=C\CCC/C=C1/C(=O)C=C[C@@H]1C/C=C\CCCC(=O)OC | 34.9% |
| C=C1C(=O)O[C@H]2[C@H]1CC/C(Cn1cc(CCC)nn1)=C\CC[C@@]1(C)O[C@@H]21 | 41.1% |
| CN(C)CCCC1(c2ccc(F)cc2)OCc2cc(-c3ccc4cc[nH]c4c3)ccc21 (stereo not given) | 86.6% |
| COc1ccc(CCN(CC(=O)N(CC(N)=O)C2CCC[C@@H]2OCc2ccccc2)C(=O)CN(C(=O)CN(CCc2ccc(Cl)cc2)C(=O)CN(C(=O)CN(C)Cc2ccccc2F)[C@H](C)C2CCCCC2)[C@H](C)C2CCCCC2)cc1OC (stereo not given in full) | 31.9% |
| COc1ccc(C(=O)Cn2c(C(=O)c3ccc(Cl)cc3)nc3ccccc32)cc1 | 78.3% |
| O=C1/C(=C/c2ccccc2F)CN(C(=O)C(Cl)Cl)C/C1=C\c1ccccc1F | -33.2% (active) |
| CCOC(=O)C1=C(C)C(Cl)=N/C1=C\c1[nH]c(Cl)c(C)c1C(=O)OCC | 98.2% |
| COc1ccc(/C=C/C(c2cc(OC)c(OC)c(OC)c2)n2cncn2)cc1 (stereo not given) | 67% |
| CCN1C(=O)N(CC)C2C1NC(=S)N2/N=C/c1ccc(C(F)(F)F)cc1 (stereo not given) | 79.8% |
| C[C@H](CCCC(=O)NCC#CCN1CCN(C)CC1)[C@H]1CC[C@H]2[C@@H]3CC[C@@H]4CC(=O)CC[C@]4(C)[C@H]3CC[C@]12C | 87.7% |

| SMILES | growth |
| --- | --- |
| Fc1cccc(-c2ccc3c(c2)C2(CCNCC2)CN3)c1 | 92.1% |
| CCN1C(=O)N(CC)C2Nn3c(s/c(=C\c4ccccc4Br)c3=O)=NC21 (stereo not given) | 25.6% |
| O=C(NCc1cccc(CNC(=O)Nc2nc3ccccc3[nH]2)c1)Nc1nc2ccccc2[nH]1 | -65.1% (active) |
| O=C1Nc2ccccc2/C1=C\c1c[nH]c2ccc(Br)cc12 | 77.4% |
| COc1cc(C2C(C(=O)OCc3ccccc3)=C(C)NC(C)=C2C(=O)OCc2ccccc2)cc(OC)c1OC | 29.3% |
| CCn1cc(CNc2ccc(C(=O)Nc3cc4cc(OC)c(OC)cc4c(C)n3)cc2)cn1 | 43.3% |
| COc1cc(/C=C/C(=O)/C=C(O)/C=C/c2ccc(OC(=O)C34CC5CC(CC(C5)C3)C4)c(OC)c2)ccc1OC(=O)C12CC3CC(CC(C3)C1)C2 | 103% |
| COc1ccc(C2=CN3CC=CC3CC2=O)cc1 (stereo not given) | 97.8% |
| C=C(C)[C@@H]1CCC[C@]2(C(=O)O)CC[C@]3(C)[C@@H](CC[C@@H]4[C@@]5(C)C/C(=C/c6ccncc6)C(=O)C(C)(C)[C@@H]5CC[C@]43C)[C@@H]12 | 20.9% |
| FC(F)(F)c1ccc(Cn2cc(CSc3nc4ccccc4s3)nn2)cc1 | 97.6% |
| CCCn1nc(C(=O)N(C)Cc2ccccc2)c2c1CCC(N1CCc3ccccc31)C2 (stereo not given) | 97.9% |
| CCN1C(=O)N(CC)C2C1NN=c1s/c(=C\c3cnc(C)n3C)c(=O)n12 (stereo not given) | 38.1% |
| CCOC(=O)c1c(C)nc2ccccc2c1/C=C/c1ccccc1 | 51% |
| CN1CCN(C(=S)SCCCCOc2cc(=O)oc3ccccc23)CC1 | 80.9% |
| Nc1nc(N)c2c(n1)NC(c1cccc(Nc3ccnc4cc(C(F)(F)F)ccc34)c1)CC(c1ccc(Br)cc1)=N2 (stereo not given) | 66.3% |
| O=C(Nc1ccc(Cl)cc1)Oc1c(Cl)c(Cl)c(Cl)c(Cl)c1Cl | 86.1% |
| CC(=O)/C(=C/c1ccc([N+](=O)[O-])cc1)C(=O)c1ccccc1 | 88.1% |
| Cc1cccc(N2CCC(=O)NC2=S)c1 | 98.5% |
| Cc1ccc(S(=O)(=O)OCCCOS(=O)(=O)c2ccc(C)cc2)cc1 | 105% |
| CCOC(=O)c1c(C)nc2c(c1N)CC(=O)N2Cc1ccc(OC)cc1 | 33.7% |

From PubChem BioAssay (NCI)
